In PubChem BioAssay AID651593 (National Center for Advancing Translational Sciences (NCATS), 2012):
Hit rate of the full screen: of about 1,100 compounds, about 860 (78%) were called active. Not shown: some 19% with an inconclusive outcome. Calls follow the shape of the dose curve; as a rule, active = well fitted activation curve with a large enough effect; inconclusive = small, poorly fitted or top-dose-only effect; inactive = flat fitted curve, though single readings scatter. The set was probably picked from earlier hits. The list shows a part of the results.

Assay: qHTS of Nrf2 Activators: Hit Validation in Primary Assay; also: nearly all actives have a fitted effect of over 70% in size
Conditions: Nrf2/ARE reporter cell assay; Potency: activation; series mostly up to 46.1 µM
In short: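 AREc32 cells stably carrying an ARE-driven firefly luciferase, plated overnight, then exposed 24 h at 37 °C to compounds at several concentrations. ARE activation read as luminescence with Steady-Glo after 30 min at room temperature.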
Potency is read from the fitted curve at half-maximal effect.

| SMILES | Potency |
| --- | --- |
| c1ccc(N=Nc2cn[nH]c2-c2ccco2)cc1 | 9.2 µM (active) |
| O=C(NCc1ccccc1)c1c(Cl)nc(Cl)c(Cl)c1Cl | 2.91 µM (active) |
| c1ccc2c(-c3nc4ncccc4o3)cccc2c1 | 6.51 µM (active) |
| COc1ccc2c(c1)C1=NN(/C(C)=C/C(C)=O)C(c3cccc(F)c3)C1CC2 (stereo unspecified) | 5.8 µM (active) |
| O=C(/C=C/c1cccc([N+](=O)[O-])c1)n1cnc2ccccc21 | 4.61 µM (active) |
| Fc1cccc2sc(Nc3nc4ccccc4s3)nc12 | 2.31 µM (active) |
| O=C(N/N=C/c1ccsc1)c1ccc2ccccc2n1 | 16.4 µM (active) |
| CCOC(=O)c1ccc(NC(=O)c2nc(S(=O)(=O)Cc3ccccc3)ncc2Cl)cc1 | 3.66 µM (active) |
| N#Cc1c(-c2ccco2)cc(-c2ccccn2)nc1N | 2.31 µM (active) |
| Cc1cc(C)c(-n2c(SCCS(=O)(=O)c3ccc(F)cc3)n[nH]c2=O)c(C)c1 | 20.6 µM (active) |
| COc1ccccc1-c1nnc(NC(C)=O)s1 | 20.6 µM (active) |
| CCOC(=O)c1ccccc1N/C=C/C(=O)c1cccs1 | 2.31 µM (active) |
| O=C(Nc1cc(-c2nc3cc(Cl)ccc3o2)ccc1Cl)c1ccco1 | 1.3 µM (active) |
| Cc1ccc(C(=O)N/N=C/c2ccc(-c3ccc(Br)cc3[N+](=O)[O-])o2)o1 | 5.8 µM (active) |
| S=c1[nH]nc(-c2ccco2)n1/N=C/C(Cl)=C/c1ccccc1 | 23.1 µM (active) |
| Oc1ccc(CNc2ccccc2O)cc1 | 16.4 µM (active) |
| Nc1nc(/C=C/c2ccc(F)cc2)nc(-c2ccccc2O)n1 | 2.59 µM (active) |
| COc1cc(OC)c(NC(=O)c2ccco2)cc1Cl | 13 µM (active) |
| Cc1cc(C)c(C#N)c(OCC(=O)c2ccccc2)n1 | 5.17 µM (active) |
| O=C(Nc1nc2ccsc2c(=O)s1)c1ccco1 | 1.3 µM (active) |
| Cc1cc(C)c(C#N)c(SCC(=O)c2cccs2)n1 | 5.17 µM (active) |
| COC(=O)c1sccc1NC(=O)c1csc(C)c1 | 4.61 µM (active) |

| SMILES | Potency |
| --- | --- |
| CC(=O)Nc1ccc2nc(NC(=O)c3ccco3)sc2c1 | 4.11 µM (active) |
| c1ccc(CNc2nc(NCc3ccco3)nc(N3CCOCC3)n2)cc1 | 5.17 µM (active) |
| Cc1ccc(C(=O)OCc2c(C)noc2C)cc1NC(=O)c1ccco1 | 4.11 µM (active) |
| O=C(C=Cc1ccccc1Cl)c1ccccc1 | 18.4 µM (active) |
| O=C(CN1CCN(Cc2ccccc2)CC1)N/N=C\C=C/c1ccco1 | 20.6 µM (active) |
| O=c1cc(COc2ccccc2[N+](=O)[O-])nc2sccn12 | 9.2 µM (active) |
| Cc1ccc(-n2nc3c([n+]2[O-])CCc2c-3no[n+]2[O-])cc1 | 0.291 µM (active) |
| O=C(Nc1cnc2ccccc2c1)c1ccco1 | 2.91 µM (active) |
| O=C(CCS(=O)(=O)c1ccccc1)Nc1nc(-c2ccccn2)cs1 | 18.4 µM (active) |
| Cc1ccc2[nH]c(=O)c3cc(C(=O)N(C)Cc4ccco4)sc3c2c1 | 11.6 µM (active) |
| COc1cc(C=C2Cc3ccccc3C2=O)cc(OC)c1OC | 9.2 µM (active) |
| COC(=O)c1sccc1NC(=O)c1ccc(Br)s1 | 7.31 µM (active) |
| c1ccc2c(c1)nnn2-c1ncnc2sccc12 | 13 µM (active) |
| N#Cc1cnc2cc(-c3ccccc3)nn2c1N | 6.51 µM (active) |
| CS(=O)(=O)c1nc(S(=O)(=O)c2ccc(Cl)cc2)c(N2CCOCC2)s1 | 4.11 µM (active) |
| CCn1c(/C=C/c2ccccc2F)nc2ccccc2c1=O | 2.31 µM (active) |
| CSC1=NC(C)(C)C=C(/C=C/c2ccc(Cl)cc2)N1 | 9.2 µM (active) |
| Cc1cc(C)c2oc(-c3ccc(C)c(NC(=O)/C=C/c4ccco4)c3)nc2c1 | 2.91 µM (active) |
| O=C(Nc1ccccc1[N+](=O)[O-])C1COc2ccccc2O1 (stereo unspecified) | 4.61 µM (active) |
| O=C(NNC(=O)c1sccc1-n1cccc1)c1cccc(Cl)c1 | 2.59 µM (active) |
| Nc1nc(-c2ccccc2)cc(-c2ccccc2O)n1 | 4.11 µM (active) |
| O=C(CCN1C(=O)c2cccc3cccc(c23)C1=O)Nc1ccon1 | 4.61 µM (active) |

| SMILES | Potency |
| --- | --- |
| COc1ccc(Cl)cc1C(=O)NC(=S)Nc1nc(C)cc(C)n1 | inactive |
| Cc1ccc(O)c(NC(=O)c2cccc(NC(=O)c3ccco3)c2)c1 | 2.59 µM (active) |
| O=c1oc(CCCO)cc2ccc(C#Cc3ccsc3)cc12 | 2.31 µM (active) |
| COC(=O)c1ccccc1NC(=O)/C=C/c1ccco1 | 0.411 µM (active) |
| O=c1c(-c2ccco2)[n+]([O-])c2ccccc2n1OCc1ccccc1 | 5.17 µM (active) |
| O=C(/C(C=Nc1cccc(C(F)(F)F)c1)=C(/O)c1ccco1)C(F)(F)F | 11.6 µM (active) |
| Cc1ncc(N=Nc2ccccc2)c(-c2ccccc2)n1 | 3.66 µM (active) |
| O=C(CSc1ccc(-c2ccco2)nn1)N1CCCCCC1 | 0.517 µM (active) |
| Cc1cc(NC(=O)C2CCCC2)nc2c1c(=O)oc1ccccc12 | 2.31 µM (active) |
| O=C(Nc1ccccc1F)c1cc(-c2ccco2)nc2ccccc12 | 2.06 µM (active) |
| O=[N+]([O-])c1cccc(/C=C/c2ccccn2)c1 | 4.61 µM (active) |
| O=c1[nH]c(O)c(/C=C2\C=Nc3ccc(Br)cc32)[nH]1 | 8.2 µM (active) |
| O=C(CSc1nnc2c(n1)[nH]c1ccccc12)NCc1ccco1 | 20.6 µM (active) |
| Cn1c(=O)c(C(=O)NNC(=O)c2ccccc2F)c(O)c2ccccc21 | 2.31 µM (active) |
| COc1ccc([N+](=O)[O-])cc1NC(=O)c1ccco1 | 5.17 µM (active) |
| O=C(Nc1cccc(F)c1)c1ccco1 | inactive |
| Cc1ccc(-c2nc(NCc3ccco3)c3ccccc3n2)cc1 | 6.51 µM (active) |
| CS(=O)(=O)Cc1nc2ccccc2oc1=O | 20.6 µM (active) |
| O=C(Nc1ncc2c(n1)CC(c1ccco1)CC2=O)c1ccc(Cl)cc1 (stereo unspecified) | 9.2 µM (active) |
| Cc1cc(-c2sccc2C)nc(-n2cccc2)n1 | 5.8 µM (active) |
| N/C(=N\OC(=O)c1cccc2ccccc12)c1ccc(Br)cc1 | 9.2 µM (active) |
| CCOc1ccc(Br)cc1-c1noc(-c2cccs2)n1 | 2.31 µM (active) |

| SMILES | Potency |
| --- | --- |
| Cc1ccc(-c2nc(C=Nc3ccc(O)cc3)c(O)o2)cc1 | 16.4 µM (active) |
| O=c1oc2ccccc2cc1-c1nc2c(s1)CCc1ccccc1-2 | 3.26 µM (active) |
| CC1Sc2n(c3ccccc3[n+]2C)N=C1c1ccccc1 (stereo unspecified) | 7.31 µM (active) |
| Cc1cc(NC(=S)NC(=O)c2ccco2)c2ccccc2n1 | 2.59 µM (active) |
| CN1C2CCC1/C(=C\c1ccccc1)C(=O)/C2=C\c1ccccc1 | 2.91 µM (active) |
| O=C(COC(=O)/C=C/c1ccco1)Nc1ccc(F)cc1Cl | 5.8 µM (active) |
| Nc1ccc2c(Cl)cc(Cl)cc2c1 | 2.31 µM (active) |
| O=c1[nH]n(Cc2ccccc2)c(=O)c2ccccc12 | 4.11 µM (active) |
| COc1ccc2oc3cc(Cl)ccc3c(=O)c2c1 | 9.2 µM (active) |
| OCCC#Cc1c(-c2ccsc2)sc2ccccc12 | 2.31 µM (active) |
| Cc1ccc(N=C2NC(=O)/C(=C/C=C/c3ccco3)S2)cc1 | 2.06 µM (active) |
| O=C1CSC(=S)N1Cc1cccnc1 | 10.3 µM (active) |
| Clc1ccccc1NN=Cc1ccccn1 | 5.8 µM (active) |
| COc1ccc(OC)c2sc(NC(=O)CCS(=O)(=O)c3ccccc3)nc12 | 3.26 µM (active) |
| COc1ccc(N2C(=O)/C(=C\c3ccco3)N=C2SCC(N)=O)cc1Cl | 1.64 µM (active) |
| CNS(=O)(=O)c1ccc2nc(NC(=O)/C=C/c3ccco3)sc2c1 | 1.84 µM (active) |
| O=C(/C=C/c1ccco1)Nc1cccc(S(=O)(=O)N2CCOCC2)c1 | 8.2 µM (active) |
| O=C(/C=C/c1ccco1)Nc1cccnc1Cl | 1.46 µM (active) |
| CSc1nsc(SC)c1NC(=O)Nc1ccccn1 | 5.17 µM (active) |
| COC(=O)c1ccc2nc(-c3cccc(Cl)c3)c(Cc3ccccc3OC)n2c1 | 2.91 µM (active) |
| CCCCC1C(=O)N(c2ccccc2)N(c2ccc(O)cc2)C1=O (stereo unspecified) | inactive |
| O=C(NC(=S)Nc1ccc(Br)cn1)c1cccs1 | 2.91 µM (active) |

| SMILES | Potency |
| --- | --- |
| Cc1ccc(S(=O)(=O)c2nc(S(C)(=O)=O)sc2N2CCC3(CC2)OCCO3)cc1 | 10.3 µM (active) |
| N#CC1=C(N)Oc2c(ccc3ccccc23)C1c1ccsc1 (stereo unspecified) | inactive |
| C/C(=N\Nc1ccc(F)cc1F)c1ccc(Br)s1 | 16.4 µM (active) |
| Oc1ccc(Cl)cc1N=Cc1sc2ccccc2c1Cl | 6.51 µM (active) |
| [O-][n+]1onc2c1CCc1c-2nn(-c2ccccc2Cl)[n+]1[O-] | 0.92 µM (active) |
| CCc1nc(N)c(C#N)c(-c2ccco2)c1C | 1.64 µM (active) |
| O=C(NCCc1c[nH]c2ccccc12)c1ccc([N+](=O)[O-])o1 | 5.17 µM (active) |
| Cc1cccc(NC(=S)NC(=O)c2ccc(Br)o2)c1 | 10.3 µM (active) |
| S=C(NCc1ccco1)Nc1ccccn1 | 9.2 µM (active) |
| O=C(c1ccco1)c1cc2c(ccc3ccccc32)oc1=O | 9.2 µM (active) |
| COc1cc2c(cc1NC(=O)c1ccco1)CCCC2 | 3.26 µM (active) |
| O=C1C(=C2CCc3ccccc32)Cc2ccccc21 | 1.03 µM (active) |
| O=C(/C=C\c1ccc2c(c1)OCO2)CC1(O)C(=O)Nc2ccccc21 (stereo unspecified) | 23.1 µM (active) |
| CSc1nsc(SC)c1C(=O)Nc1ccc(Cl)cc1 | 4.61 µM (active) |
| Brc1cc(Br)c2nc(-c3cccs3)ccc2c1 | 4.11 µM (active) |
| COc1cccc(-c2nc(-c3ccccc3)no2)c1 | 2.91 µM (active) |
| CN1CCN(CCCNC(=O)c2cc3c(=O)n(C)c4ccccc4c3s2)CC1 | 8.2 µM (active) |
| O=C(Nc1cc(-c2nc3ncccc3o2)ccc1Cl)c1ccco1 | 3.66 µM (active) |
